Experimental findings from PubChem BioAssay (NCI) are described below.

About 83,000 compounds went through this panel and 20% of them were active in at least one assay; those are over-represented in the sample as a whole.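 For each line, cells grew in 96-well plates with the test compound present at a single concentration for 48 hours.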 Values without a mark were called inactive. The source made the active and inactive calls.

The subject of this experiment is RPMI-8226 leukemia. Description: NCI-60 one-dose screen, 48 h (100 = growth as untreated, 0 = no growth, -100 = all killed). The conditions noted are these: 10 µM unless noted. On the procedure: Growth inhibition of the RPMI-8226 human tumor cell line is measured as a screen for anti-cancer activity. Cells are grown in 96 well plates and exposed to the test compound for 48 hours. Compounds are tested at a single concentration, which is 10^-5 M for most compounds. The reported endpoint is percent growth (GI% or GIPRCNT), where numbers from 0 - 100% represent growth inhibition, and numbers from -100% - 0 represent cell death. For example, a value of 40 represents 60% growth inhibition. A value of 0 means no net growth occurred over the course of the experiment. A value of -40 indicates 40% of cells at the beginning of the experiment died by the end of the experiment. A value of -100 means all cells are dead at the end of the experiment.
NCI-60 Human Tumor Cell Lines Screen was performed using the standard one-dose NCI protocol, which is described in more detail at https://dtp.cancer.gov/discovery_development/nci-60/default.htm.
Compounds with GIPRCNT values below 10 were considered active. Activity score was based on GIPRCNT using the following formula: […]
Score is 0 for GIPRCNT values of 100 or above, 50 for GIPRCNT values of 0, and 100 for GIPRCNT values of -100.
For `Cc1ccc2c(c1)C(=O)/C(=C\Nc1ccc(C(N)=O)cc1)C(O)O2` (stereo not given), the growth was 46.5%.

Regarding `CCOc1cc(/C=C/C(=O)C(C(=O)/C=C/c2ccc(OC(=O)CNc3nc4ccccc4[nH]3)c(OCC)c2)C(=O)CNc2nc3ccccc3[nH]2)ccc1OC(=O)CNc1nc2ccccc2[nH]1`, the growth is -74.4% (active).

For `COc1ccccc1-n1c(-c2ccc(O)cc2C)cn2c3c(=O)[nH]c(=O)n(C)c3nc12`, the growth was 93%.

With `O=C(/C=C/c1c(-c2ccccc2)[nH]c2ccccc12)S(=O)(=O)c1ccccc1`, the growth was 21.4%.

`Clc1ccc2nc(CI)c(CI)nc2c1`: the growth is -36.6% (active).

For `COc1ccc2ncccc2c1Cc1c(OC)ccc2ncccc12`, the growth is 69.2%.

`O=C(Nc1cccc(Cl)c1)Nc1cccc(Cl)c1`: the growth was 3.08% (active).

As to `COc1ccc(NC(=O)[C@@H]2C[C@H]2c2ccccc2)c(C(N)=O)c1`, the growth was 100%.

As for `Cc1ccc2nc(SCC(=O)Nc3ccc(-c4nc5ccccc5s4)c(Cl)c3)[nH]c2c1`, the growth was 109%.

As for `CCC(C)C1NC(=O)C(CCNCS(=O)(=O)O)NC(=O)C(NC(=O)C(CCNCS(=O)(=O)O)NC(=O)C(NC(=O)C(CCNCS(=O)(=O)O)NC(=O)CCCCC(C)C)C(C)O)CCNC(=O)C(C(C)O)NC(=O)C(CCNCS(=O)(=O)O)NC(=O)C(CCNCS(=O)(=O)O)NC(=O)C(C(C)CC)NC1=O` (stereo not given), the growth was 22.6%.

For the compound `O=C1/C(=C/c2ccc(F)cc2)Cc2ccccc21`, the growth is 98%.

For the compound `COc1cc(/C=C/c2cc(/C=C/c3ccc(O)c(OC)c3)n(C(=O)c3ccc(Cl)cc3)n2)ccc1O`, the growth was -16.1% (active).

In the case of `O=C(c1ccccc1)c1ccc(Oc2ccc([N+](=O)[O-])cc2[N+](=O)[O-])cc1`, the growth was 35.2%.

Take `C[C@@H]1C[C@@H]([C@@H](CC2CC(=O)NC(=O)C2)OC(=O)CC(=O)c2ccccc2)C(=O)[C@@H](C)C1`: the growth was 17.4%.

As to `OC(c1ccccc1)C(NCc1ccccc1)c1ccccc1` (stereo not given), the growth was 84.3%.

For `CCOC1Oc2ccccc2C(=O)/C1=N/c1nccs1` (stereo not given), the growth is 36.3%.

Turning to `Cc1ccccc1NC(=O)NC(CC(N)=O)c1ccc2c(c1)nc(-c1cccc(Oc3ccc(C(C)(C)C)cc3)c1)n2CCCN1CCCCC1C` (stereo not given), the growth is -29.2% (active).

`COc1ccc(-c2ccc(O)c(C(=O)/C=C/c3cc(OC)c(OC)c(OC)c3)c2)cc1`: the growth was 24.7%.

`COC(=O)[C@H](Cc1cnc[nH]1)NC(=O)[C@@H](NC(=O)Nc1cc(C(F)(F)F)cc(C(F)(F)F)c1)C(C)C`: the growth is -53% [100 µM] (active).

In the case of `C=C(CN1CCc2c([nH]c3ccccc23)C1)c1ccc(C(=O)Nc2ccon2)cc1`, the growth was 78.4%.

Regarding `CCCCCc1c(C)[nH]c(/C=C2\N=C(c3ccc[nH]3)C=C2Oc2ccc(Cl)cc2)c1C`, the growth is -32.8% [100 µM] (active).

Consider `CC(=O)c1ccc(NS(=O)(=O)c2ccc([N+](=O)[O-])cc2)cc1`, for which the growth is 101%.

For the compound `NC(=O)c1cc(Br)cc(Br)c1NS(=O)(=O)c1ccccc1`, the growth was 97.2%.

`Oc1c(Cl)cc(Oc2cc(Cl)c(O)c(CN3CCOCC3)c2)cc1CN1CCOCC1`: the growth is 91%.

Regarding `COc1cc2c(cc1OC)C(CC1(O)CCCCC1)N(S(=O)(=O)c1ccc(C)cc1)CC2` (stereo not given), the growth is 16.7% [100 µM].

With `CNCCCn1c2c(c3ccc(F)cc3c1=O)C(=O)c1cc(OC)cnc1-2`, the growth is -20.4% (active).

With `O=C1C=CC(=O)N1c1ccccn1`, the growth was 113%.

For `O=C(Nc1ccccc1)c1cc(-n2cnc([N+](=O)[O-])c2)cc(-n2cnc([N+](=O)[O-])c2)n1`, the growth is 86.1%.

Turning to `N/C(=N\c1nc2ccccc2s1)NC(=O)Nc1ccccc1Cl`, the growth was 10.1%.

Regarding `C#C[C@]1(O)CCC2C3CCc4cc(O)ccc4C3CC[C@@]21C` (stereo not given in full), the growth is 28.4%.

`COP(=O)(OC)C(c1ccc(O)cc1)(c1ccc(O)cc1)c1ccc(O)cc1`: the growth is 99.3%.

On to `Nc1nc(Nc2ccccc2SSc2ccccc2Nc2nc(N)nc(-c3cccc(Cl)c3)n2)nc(-c2cccc(Cl)c2)n1`, for which the growth was 89.6%.

For the compound `O=C(O)c1ccc(CNS(=O)(=O)c2ccc3ccccc3c2)cc1`, the growth is 112%.

Regarding `COc1ccc(-c2c3c(N)nc(-c4ccncc4)nc3nc3c2c(C)nn3-c2ccccc2)cc1`, the growth was 84.3%.

Consider `c1cc[n+](Cc2ccnc3ccccc23)cc1`, for which the growth was 97.1%.

As for `CCOc1cc(/C=C/C(=O)CC(=O)/C=C/c2ccc(OC(=O)CNCCN(CC)CC)c(OCC)c2)ccc1OC(=O)CNCCN(CC)CC`, the growth is -52.9% (active).

As for `O=C(COc1cccc(/C=C2\Oc3ccc4ccccc4c3C2=O)c1)c1ccc([N+](=O)[O-])cc1`, the growth was 79.9%.

`CC(C)CNc1nc(N=[N+]=[N-])nc(NCC(C)C)n1`: the growth is 33.1% [100 µM].

For the compound `CC(=O)Nc1ccc(C(=O)COc2ccc(/C=C3\CCc4ccccc4C3=O)cc2)cc1`, the growth was 83.3%.

In the case of `COc1cnc2c(c1)C(=O)c1c-2n(CCCN2CCOCC2)c(=O)c2cc(F)ccc12`, the growth is -19.2% (active).
